In ChEMBL document CHEMBL3988442, “University of Dundee, Small-Polar-MMV Screening Library” (2021):
For some of these results: Entries with a potency or affinity are not part of this list.

Tests used:
Design in all cases: scale not given: direction of the effect not stated beside the values
[1] = biological target: Protein translocase subunit SecA (Escherichia coli (strain K12)) (UniProt P10408); test: Assay to Identify E. coli SecA ATPase Inhibitors; assay type: functional; conditions: 30 µM
[2] = biological target: T1, Ubiquitin-activating enzyme e1, putative (Leishmania donovani (strain BPK282A1)) (UniProt E9BSI1); test: Leishmania donovani Ubiquitin Activating Enzyme (LdE1); assay type: functional; conditions: 30 µM
T1 sequence (whole entry): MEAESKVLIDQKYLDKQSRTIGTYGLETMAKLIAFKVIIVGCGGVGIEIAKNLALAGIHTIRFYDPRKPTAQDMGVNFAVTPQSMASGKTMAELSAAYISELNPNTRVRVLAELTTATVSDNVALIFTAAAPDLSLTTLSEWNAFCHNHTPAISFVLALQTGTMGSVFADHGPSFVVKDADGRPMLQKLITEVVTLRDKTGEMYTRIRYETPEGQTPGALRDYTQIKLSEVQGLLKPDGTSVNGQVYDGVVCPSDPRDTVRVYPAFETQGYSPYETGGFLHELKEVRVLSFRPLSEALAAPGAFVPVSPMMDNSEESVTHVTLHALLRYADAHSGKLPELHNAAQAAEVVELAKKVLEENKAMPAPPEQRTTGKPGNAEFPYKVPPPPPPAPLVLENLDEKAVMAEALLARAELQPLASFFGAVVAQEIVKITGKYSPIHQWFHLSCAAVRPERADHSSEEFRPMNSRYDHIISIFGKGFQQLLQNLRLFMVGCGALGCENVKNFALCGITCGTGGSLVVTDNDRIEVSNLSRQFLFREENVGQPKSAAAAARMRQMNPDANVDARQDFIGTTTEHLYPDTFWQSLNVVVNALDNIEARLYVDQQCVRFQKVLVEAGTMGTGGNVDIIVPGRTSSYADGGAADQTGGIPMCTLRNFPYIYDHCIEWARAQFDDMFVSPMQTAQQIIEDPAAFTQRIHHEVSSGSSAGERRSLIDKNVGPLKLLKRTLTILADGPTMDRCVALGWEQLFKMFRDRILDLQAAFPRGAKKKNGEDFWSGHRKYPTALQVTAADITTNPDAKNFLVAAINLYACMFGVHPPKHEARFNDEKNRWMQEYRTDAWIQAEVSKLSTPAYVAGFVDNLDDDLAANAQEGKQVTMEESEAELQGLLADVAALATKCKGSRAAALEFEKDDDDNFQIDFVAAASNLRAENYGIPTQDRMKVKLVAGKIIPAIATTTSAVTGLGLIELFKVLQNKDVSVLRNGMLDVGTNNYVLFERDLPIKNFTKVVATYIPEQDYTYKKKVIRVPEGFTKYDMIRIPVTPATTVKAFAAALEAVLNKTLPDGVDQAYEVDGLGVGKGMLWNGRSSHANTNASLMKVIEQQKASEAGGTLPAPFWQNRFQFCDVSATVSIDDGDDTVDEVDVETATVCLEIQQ

[3] = biological target: AMP-activated protein kinase, AMPK (Homo sapiens) (UniProt P54646+O43741+P54619+Q9UGJ0+Q9Y478+Q13131+Q9UGI9); test: AMP-dependent Kinase enzyme assay. An in vitro enzyme assay that detects ADP turnover that is directly proportional to AMPK activity. This uses naive AMPK that is activated during the assay with MK-8722; assay type: functional; conditions: 30 µM
[4] = biological target: Sialic acid-binding Ig-like lectin 9 (Homo sapiens) (UniProt Q9Y336); test: Hs-Siglec9 ALPHAscreen SOP 20170721; conditions: 10 µM
Sequence of Sialic acid-binding Ig-like lectin 9 (Homo sapiens) (Q9Y336 whole entry): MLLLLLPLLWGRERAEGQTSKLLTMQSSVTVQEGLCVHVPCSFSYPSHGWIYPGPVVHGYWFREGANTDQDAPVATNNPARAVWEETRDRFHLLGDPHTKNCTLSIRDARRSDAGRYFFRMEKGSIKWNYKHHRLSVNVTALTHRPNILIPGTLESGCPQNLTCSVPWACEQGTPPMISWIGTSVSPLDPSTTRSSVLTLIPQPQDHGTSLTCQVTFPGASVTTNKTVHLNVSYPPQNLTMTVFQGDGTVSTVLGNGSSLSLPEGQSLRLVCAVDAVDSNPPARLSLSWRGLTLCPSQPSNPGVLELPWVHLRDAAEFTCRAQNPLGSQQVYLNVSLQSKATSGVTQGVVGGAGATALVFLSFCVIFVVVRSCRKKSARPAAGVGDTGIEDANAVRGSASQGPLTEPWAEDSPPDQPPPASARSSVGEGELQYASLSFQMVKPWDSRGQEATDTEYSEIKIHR

Trypanosoma cruzi = test: Trypanosoma cruzi phosphomannomutase and mannose-1-phosphate guanylyltransferase assay; assay type: functional; conditions: 10 µM
[5] = biological target: T2, Arginase-2, mitochondrial (Homo sapiens) (UniProt P78540); test: in vitro enzyme assay to detect the production of urea directly proportional to the activity of Arginase II; assay type: functional; conditions: 33.3 µM; also: in the data most compounds retested in dose-response had high values
T2 sequence (whole entry): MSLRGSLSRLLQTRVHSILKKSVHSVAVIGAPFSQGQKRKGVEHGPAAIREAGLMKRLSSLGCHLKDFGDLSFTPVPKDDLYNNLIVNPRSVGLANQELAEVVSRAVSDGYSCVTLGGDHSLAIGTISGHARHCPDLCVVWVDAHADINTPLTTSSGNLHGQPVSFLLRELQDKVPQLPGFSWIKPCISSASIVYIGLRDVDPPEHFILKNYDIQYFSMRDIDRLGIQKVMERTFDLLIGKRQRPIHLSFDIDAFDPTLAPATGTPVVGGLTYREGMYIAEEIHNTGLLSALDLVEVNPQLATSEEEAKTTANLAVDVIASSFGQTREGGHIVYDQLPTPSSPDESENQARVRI

[6] = biological target: T3, Proteasome subunit beta (Trypanosoma cruzi) (UniProt O96673); test: Trypanosoma cruzi proteasome chymotrypsin-like activity (TcProtChymo) assay.; also: in the data most compounds retested in dose-response had high values; assay type: functional; conditions: 9.37 µM
T3 sequence (whole entry): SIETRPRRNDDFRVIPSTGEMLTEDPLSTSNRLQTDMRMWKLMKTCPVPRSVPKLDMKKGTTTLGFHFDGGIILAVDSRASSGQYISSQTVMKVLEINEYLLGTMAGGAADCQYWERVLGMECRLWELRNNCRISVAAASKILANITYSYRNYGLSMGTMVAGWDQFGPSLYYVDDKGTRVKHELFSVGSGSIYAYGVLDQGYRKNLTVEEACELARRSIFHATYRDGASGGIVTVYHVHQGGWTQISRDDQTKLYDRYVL

Homo sapiens = species: Homo sapiens; test: To identify inhibition of the IFN signalling (Jak-Stat) pathway via expression of an eGFP reporter gene under the control of an IFN-stimulated response element (ISRE) containing MxA promoter.; assay type: functional; conditions: 30 µM
[7] = biological target: T4, Tyrosyl-tRNA synthetase, putative (Trypanosoma cruzi (strain CL Brener)) (UniProt Q4DSP6); test: Trypanosoma cruzi tyrosyl tRNA synthetase (TcYRS) _High Tyrosine SOP; assay type: functional; conditions: 30 µM; also: in the data most compounds retested in dose-response had high values
T4 sequence (whole entry): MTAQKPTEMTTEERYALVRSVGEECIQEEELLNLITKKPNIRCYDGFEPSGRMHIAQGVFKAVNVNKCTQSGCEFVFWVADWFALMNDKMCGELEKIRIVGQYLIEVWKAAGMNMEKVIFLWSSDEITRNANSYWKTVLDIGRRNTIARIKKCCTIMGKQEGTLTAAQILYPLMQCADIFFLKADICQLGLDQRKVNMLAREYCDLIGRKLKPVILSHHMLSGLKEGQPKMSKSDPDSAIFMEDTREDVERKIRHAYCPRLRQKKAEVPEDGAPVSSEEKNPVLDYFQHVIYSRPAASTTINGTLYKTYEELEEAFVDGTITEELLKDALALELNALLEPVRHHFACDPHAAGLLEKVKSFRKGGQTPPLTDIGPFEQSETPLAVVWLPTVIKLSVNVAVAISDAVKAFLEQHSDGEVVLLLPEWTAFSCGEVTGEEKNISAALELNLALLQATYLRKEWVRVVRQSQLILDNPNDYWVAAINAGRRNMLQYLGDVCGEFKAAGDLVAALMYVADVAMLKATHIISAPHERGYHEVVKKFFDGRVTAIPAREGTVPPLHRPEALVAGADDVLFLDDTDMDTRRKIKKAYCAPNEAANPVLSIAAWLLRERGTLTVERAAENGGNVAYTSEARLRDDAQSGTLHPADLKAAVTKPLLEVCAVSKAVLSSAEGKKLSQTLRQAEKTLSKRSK

[8] = biological target: T4, Tyrosyl-tRNA synthetase, putative (Trypanosoma cruzi (strain CL Brener)); test: Trypanosoma cruzi tyrosyl tRNA synthetase (TcYRS) SOP; assay type: functional; conditions: 30 µM
[9] = biological target: Chromo domain-containing protein 1 (Saccharomyces cerevisiae (strain ATCC 204508 / S288c) (Baker's yeast)) (UniProt P32657); test: ScCHD-1 Enzyme Inhibition Assay; assay type: functional; conditions: 30 µM; also: in the data most compounds retested in dose-response had high values
Sequence of Chromo domain-containing protein 1 (Saccharomyces cerevisiae (strain ATCC 204508 / S288c) (Baker's yeast)) (P32657 whole entry, the tested form may be a part): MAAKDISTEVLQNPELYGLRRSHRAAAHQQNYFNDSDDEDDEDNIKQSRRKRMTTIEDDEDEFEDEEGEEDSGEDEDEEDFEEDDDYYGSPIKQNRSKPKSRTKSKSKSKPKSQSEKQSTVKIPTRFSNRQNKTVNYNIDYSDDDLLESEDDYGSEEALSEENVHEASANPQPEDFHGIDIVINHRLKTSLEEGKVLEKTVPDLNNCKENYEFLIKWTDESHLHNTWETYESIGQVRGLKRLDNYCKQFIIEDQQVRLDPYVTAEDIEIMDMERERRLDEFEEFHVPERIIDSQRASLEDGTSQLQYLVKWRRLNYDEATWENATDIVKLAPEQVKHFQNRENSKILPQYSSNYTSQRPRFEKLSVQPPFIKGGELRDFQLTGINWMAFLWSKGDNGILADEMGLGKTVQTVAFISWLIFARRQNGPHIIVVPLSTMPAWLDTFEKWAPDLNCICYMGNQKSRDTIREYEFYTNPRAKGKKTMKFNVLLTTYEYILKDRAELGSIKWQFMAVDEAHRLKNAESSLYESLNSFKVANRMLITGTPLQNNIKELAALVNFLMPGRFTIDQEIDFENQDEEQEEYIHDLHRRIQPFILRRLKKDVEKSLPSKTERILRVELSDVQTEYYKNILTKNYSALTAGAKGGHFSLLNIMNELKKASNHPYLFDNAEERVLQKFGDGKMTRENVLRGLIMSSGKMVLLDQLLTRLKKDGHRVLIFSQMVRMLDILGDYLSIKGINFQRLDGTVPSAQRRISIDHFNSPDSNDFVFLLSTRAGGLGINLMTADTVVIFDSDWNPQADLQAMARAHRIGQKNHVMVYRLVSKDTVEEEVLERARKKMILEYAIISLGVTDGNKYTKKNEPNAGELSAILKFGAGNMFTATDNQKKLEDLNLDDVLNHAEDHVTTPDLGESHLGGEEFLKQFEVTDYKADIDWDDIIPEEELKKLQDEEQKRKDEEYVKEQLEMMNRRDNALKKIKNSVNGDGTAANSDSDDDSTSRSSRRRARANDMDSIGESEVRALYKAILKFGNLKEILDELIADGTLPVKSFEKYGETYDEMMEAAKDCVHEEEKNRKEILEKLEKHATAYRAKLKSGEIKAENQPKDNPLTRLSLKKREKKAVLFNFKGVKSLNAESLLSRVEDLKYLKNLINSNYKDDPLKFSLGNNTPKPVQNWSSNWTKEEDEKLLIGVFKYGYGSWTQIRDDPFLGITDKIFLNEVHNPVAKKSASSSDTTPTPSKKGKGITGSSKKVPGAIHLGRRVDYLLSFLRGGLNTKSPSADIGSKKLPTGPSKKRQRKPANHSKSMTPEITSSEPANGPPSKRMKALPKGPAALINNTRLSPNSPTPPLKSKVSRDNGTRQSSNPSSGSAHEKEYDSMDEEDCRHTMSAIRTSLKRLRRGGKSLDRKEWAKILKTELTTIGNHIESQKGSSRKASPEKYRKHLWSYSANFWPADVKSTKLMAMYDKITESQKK

Sequence of Protein translocase subunit SecA (Escherichia coli (strain K12)) (P10408 whole entry): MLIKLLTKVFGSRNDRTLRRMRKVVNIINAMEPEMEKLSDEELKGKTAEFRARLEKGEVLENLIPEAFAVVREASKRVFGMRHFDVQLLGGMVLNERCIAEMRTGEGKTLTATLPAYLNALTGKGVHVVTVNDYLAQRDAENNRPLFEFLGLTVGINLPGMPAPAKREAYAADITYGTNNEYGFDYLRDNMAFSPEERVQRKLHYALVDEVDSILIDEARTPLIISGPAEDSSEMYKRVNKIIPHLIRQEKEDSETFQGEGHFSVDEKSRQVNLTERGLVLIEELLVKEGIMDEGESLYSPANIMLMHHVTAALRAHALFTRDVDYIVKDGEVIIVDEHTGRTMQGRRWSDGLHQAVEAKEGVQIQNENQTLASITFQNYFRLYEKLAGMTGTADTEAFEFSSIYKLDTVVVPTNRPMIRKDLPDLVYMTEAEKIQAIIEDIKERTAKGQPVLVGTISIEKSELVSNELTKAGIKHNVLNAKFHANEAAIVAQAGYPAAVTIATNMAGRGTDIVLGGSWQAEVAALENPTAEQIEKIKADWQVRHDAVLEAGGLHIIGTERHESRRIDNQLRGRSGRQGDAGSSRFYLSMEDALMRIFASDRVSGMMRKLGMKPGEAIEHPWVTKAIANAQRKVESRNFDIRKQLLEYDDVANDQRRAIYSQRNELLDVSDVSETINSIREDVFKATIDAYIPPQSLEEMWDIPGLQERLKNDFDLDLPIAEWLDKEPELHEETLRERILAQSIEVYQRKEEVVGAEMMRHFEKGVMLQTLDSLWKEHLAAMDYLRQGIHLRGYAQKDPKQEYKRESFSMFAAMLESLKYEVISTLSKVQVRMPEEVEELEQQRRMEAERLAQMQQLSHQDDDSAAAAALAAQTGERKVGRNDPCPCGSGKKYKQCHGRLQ

Compound	Percent Effect [1]	Percent Effect [2]	Percent Effect [3]	Percent Effect [4]	Percent Effect (Trypanosoma cruzi)	Percent Effect [5]	Percent Effect [6]	Percent Effect (Homo sapiens)	Percent Effect [7]	Percent Effect [8]	Percent Effect [9]
CS(=O)(=O)Cc1ccc(CNC(=O)c2cccnc2O)cc1	-1.42%	13.9%	8.18%	5.03%	-5.64%	1.94%	22.3%	17.9%	3.12%	7.59%	-7.98%
O=C(NCC1CC1)[C@H]1C[C@H]2OCC[C@H]2N(Cc2ccoc2)C1	-0.0445%	21.6%	4.14%	-14%	1.86%	6.69%	6.09%	32.6%	3.24%	15.4%	-0.46%
CC(Cn1cccn1)NCc1nc(-c2cccc(Cl)c2)no1 (stereo not given)	-2.57%	-2.63%	1.2%	3.09%	4.76%	0%	5.33%	11.7%	3.45%	11.1%	2.72%
CCOC(=O)NC(CNC(=O)c1ncccn1)CC(C)C (stereo not given)	-3.7%	8.11%	-1.89%	31.5%	5.96%	13.7%	11.8%	-4.96%	4.3%	13.6%	-6.28%
C[C@@H]1CN(C(=O)c2ccsc2)C[C@]12CCN(c1ccsc1)C2=O	-3.14%	0%	13.8%	-0.135%	-3.54%	-1.63%	2.91%	5.8%	5.32%	3.85%	0.408%
O=C(Cc1ccsc1)N1C[C@@H]2CN(Cc3ccoc3)CCO[C@@H]2C1	-1.51%	0%	4.82%	8.18%	1.86%	0.955%	14.6%	-8.8%	0%	7.69%	11.3%
CCCc1noc(CCC(=O)NC(C)c2nnc3n2CCCCC3)n1 (stereo not given)	-0.578%	8.11%	-6.02%	5.58%	-2.64%	5.21%	19.5%	3.01%	3.23%	8.64%	-5.75%
COC(=O)c1cccc(C(=O)N2CCCCC2CCn2ccnc2C)c1 (stereo not given)	-7.31%	8%	0.551%	4.41%	0.487%	-0.521%	25.5%	13.4%	3.83%	11.1%	-2.11%
Cc1cc(C2CCCN2C(=O)NCc2cccc(F)c2)on1 (stereo not given)	-3.25%	8%	-2.75%	0.538%	-1.07%	1.56%	16.2%	10.1%	8.2%	13.6%	-5.2%
Cc1cc(C[C@@H]2COC[C@@H]2NC(=O)Cn2c(=O)oc3ccccc32)on1	-0.169%	5.48%	1.35%	-2.12%	3.33%	8.64%	1.77%	-6.43%	4.3%	7.5%	1.28%
CN(CC1(O)CCCCC1)C1CCCN(Cc2noc(C3CC3)n2)C1 (stereo not given)	-0.786%	26.3%	-8.18%	-11.1%	-3.46%	-1.08%	10.9%	10.4%	4.43%	13.6%	-3.04%
O=C(NC1CCCN(c2ncccn2)C1)c1ccoc1 (stereo not given)	-3.61%	23.7%	-4.63%	-9.78%	-0.487%	2.37%	8.34%	8.15%	3.19%	15.6%	-9.61%
NC(=O)c1cc(C2CCCN(C(=O)CCc3ccsc3)C2)n[nH]1 (stereo not given)	-9.05%	5.2%	5.08%	-5.24%	-5.43%	-1.78%	-5.57%	30.9%	3.88%	7.32%	-4.93%
COc1nn(C)c2c1CCCN(C(=O)c1cc[nH]n1)C2	-5.44%	-5.41%	5.53%	2.19%	-4.4%	-0.319%	22.3%	-1.16%	-11.9%	-12.8%	6.55%
Cc1cc(-c2nnn(CCC(N)=O)n2)ccc1F	-3.96%	13.7%	-6.12%	8.1%	5.75%	-2.79%	15.3%	11.3%	8.33%	13.6%	-2.17%
COc1ccccc1CC(=O)NCc1c(C)nc2cc(=O)[nH]n2c1C	-2.98%	0%	-13.8%	9.27%	3.01%	1.53%	8.02%	7.43%	4.41%	7.32%	-7.8%
O=C(CCc1c[nH]cn1)N1CC[C@@H](c2ccc3ccccc3c2)[C@H](O)C1	-5.41%	10.7%	-4.75%	24.9%	5.16%	8.85%	9.77%	15.3%	7.1%	13.6%	106%
CC(=O)N(Cc1noc(C)n1)C1CCN(Cc2ccncc2Cl)C1 (stereo not given)	-3.16%	16.5%	-1.3%	0.699%	-1.95%	2.8%	12.5%	8.22%	3.12%	12.7%	-16%
O=C(NCCNCC1CNc2ccnn2C1)c1ccc(F)cc1 (stereo not given)	-2.2%	8.11%	-6.99%	25.4%	8.3%	0.476%	11.6%	-0.126%	5.82%	14.6%	-2.41%
CC(C)n1ccnc1CN1CCCN(C(=O)COC2CCCC2)CC1	-2.6%	3.8%	6.6%	4.27%	-1.74%	-2.8%	4.29%	2.51%	-1.04%	2.53%	-6.72%
